Ten molecules from PubChem BioAssay (EPA / NIEHS) can be followed below.

Results filed as inconclusive are left out. Active and inactive are the calls of the source. Rule for the calls: active = hit-call score of the fitted dose curve at least 0.9, where 1 is the maximum; inconclusive = response in the unintended direction; inactive = score below 0.9.

A word on the AC50: it is the concentration giving half of the maximal activity seen.

The target of this assay is Estrogen receptor (Homo sapiens) (UniProt P03372). Kind of assay: CCTE_Deisenroth_AIME_384WELL_LUC_Active: CCTE's 384-well Estrogen Receptor Transactivation Assay with AIME metabolic competence (ERTA luciferase; metabolism positive), Deisenroth Lab (AID 2284030). How it is done: CCTE_Deisenroth_AIME_384WELL (AIME metabolism assay) is a cell-based, single-readout assay that uses VM7Luc4E2, a human mammary gland/breast cell line, with measurements taken at 24 hour after chemical dosing in a 384-well plate.CCTE_Deisenroth_AIME_384WELL_LUC_Active is one of four assay components measured or calculated from the CCTE_Deisenroth_AIME_384WELL assay. It is designed to make measurements of luciferase induction, a form of inducible reporter, as detected with bioluminescence signals by luciferase-coupled ATP quantitation technology.CCTE_Deisenroth_AIME_384WELL_LUC_Active is a component of the CCTE_Deisenroth_AIME_384WELL assay that measures the effect of retroftting the VM7Luc ERTA assay with the Alginate Immobolization of Metabolic Enzymes (AIME) metabolism method. AIME is optimized to impart phase I hepatic metabolism using phenobarbital/beta-naphthoflavone induced hepatic S9 from male Sprague Dawley rats. Parent chemicals are incubated for 2 hours in the AIME assay prior to transfer to the VM7Luc ERTA assay plate. […] This endpoint evaluates reporter induction in metabolism positive mode. Using a type of inducible reporter in VM7Luc cells, gain-of-signal activity can be used to understand changes in the reporter gene as they relate to xenobiotic metabolism and the gene ESR1. This assay endpoint, CCTE_Deisenroth_AIME_384WELL_LUC_Active, was analyzed in the positive analysis fitting direction relative to 17beta-estradiol as the positive control in the ERTA assay. To generalize the intended target to other relatable targets, this assay endpoint is annotated to the nuclear receptor intended target family, where the subfamily is steroidal.
Sequence of Estrogen receptor (Homo sapiens) (P03372 whole entry, looked up): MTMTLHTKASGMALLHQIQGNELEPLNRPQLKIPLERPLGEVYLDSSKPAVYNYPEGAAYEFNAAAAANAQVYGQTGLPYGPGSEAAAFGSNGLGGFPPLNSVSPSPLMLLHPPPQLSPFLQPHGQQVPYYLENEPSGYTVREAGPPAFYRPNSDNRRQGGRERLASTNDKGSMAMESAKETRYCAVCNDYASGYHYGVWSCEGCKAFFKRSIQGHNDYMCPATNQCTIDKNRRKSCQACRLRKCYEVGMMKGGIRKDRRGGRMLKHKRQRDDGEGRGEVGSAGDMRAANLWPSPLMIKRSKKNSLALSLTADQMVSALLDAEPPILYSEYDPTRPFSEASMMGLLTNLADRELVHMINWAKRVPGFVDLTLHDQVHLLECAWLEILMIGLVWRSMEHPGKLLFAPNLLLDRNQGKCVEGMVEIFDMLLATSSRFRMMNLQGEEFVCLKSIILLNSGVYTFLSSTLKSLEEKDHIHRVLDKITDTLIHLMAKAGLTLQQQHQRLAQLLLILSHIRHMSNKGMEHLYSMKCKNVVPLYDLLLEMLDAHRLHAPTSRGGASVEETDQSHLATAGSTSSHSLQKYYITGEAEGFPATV
The AIME procedure consists of a preparative "pre-stamping" step using a barium chloride/poly-L-lysine (PLL) solution followed by "stamping" the lid in alginate-hepatic S9 (metabolism positive) or alginate-water (metabolism negative) to form microspheres. Once stamping is completed, the AIME lids are placed in duplicate microplates (metabolism positive or negative) containing chemical solutions and incubated for two hours to facilitate metabolic reactions. The conditioned medium, containing parent chemical or metabolites, is then transferred to the cell-based VM7Luc Estrogen Receptor Transactivation Assay (ERTA) for 24 hours. A typical experimental design tests a 10-point concentration series (0.002 - 200 uM) for 8 compounds (96-well format)1 or 32 compounds (384-well format)2 in single technical replicate. AIME assay controls include trans-stilbene (bioactivated control) and ethylparaben (bioinactivated control). ERTA assay plate controls include 17-beta estradiol (positive control) and DMSO (solvent control). Experiments typically comprise a minimum of four experimental replicates (n=4).
On to `CCCCOC(=O)C(C)O` (stereo not given), for which the molecule was called inactive.
`OCC1CCCO1` (stereo not given): the molecule was classed as inactive.
The same measure, in the same setting: with `CCOC(OCC)OCC` the entry was “inactive”.
`CC(=O)CCC(C)C`: the molecule was classed as inactive.
Take `O=C(c1ccccc1)c1ccc(O)cc1O`: the AC50 was 42.3 µM (active).
For `CCCCCCCC/C=C\CCCCCCCC(=O)OCC(O)CO` (stereo not given), the result was inactive.
The same measure, in the same setting: then `CC(C)(C)c1cc(Cc2cc(C(C)(C)C)c(O)c(C(C)(C)C)c2)cc(C(C)(C)C)c1O`, with “inactive”; and `N#Cc1ccccc1O`, with “inactive”.
On the same count and under the same terms, then `O=C1C=CC(=O)N1c1ccccc1`, with “inactive”.
Turning to `Cc1ccc(O)c(-n2nc3ccccc3n2)c1`, the concentration at half-maximal activity (AC50) is 51.3 µM (active).
